In all, about 300,000 compounds went through this assay and about 1,000 (0.33%) were called active. The full list was thinned out, with actives kept by preference. A number with no mark means an inactive call. No stated cut-off is given here; in the data, active means inhibition above about 28%; inactive means the rest.

In this assay the test system is EBNA-1 (Epstein-Barr virus nuclear antigen 1), Human herpesvirus 4. The assay is described as follows: EBNA-1 DNA-binding inhibitors, primary screen, biochemical, fluorescence polarization (AID 1950). The following applies: at 14.8 µM, stronger effect = higher value. For orientation: Polarisation of emitted light reports the rotation of a fluorescent probe.
By inhibition is commonly meant the relative decrease from the control value, in per cent. As to `Cc1[nH]c(C)c(S(=O)(=O)N2CCC(C)CC2)c1C(=O)N1CCCC1`, the inhibition is 14.2%. For `COc1cccc(NC(=O)CCNS(=O)(=O)c2ccc3c(c2)oc(=O)n3C)c1`, the inhibition was -10.5%. On to `CCOc1ccc(OCC)c(NC(=O)C(NS(=O)(=O)c2ccc3c(c2)oc(=O)n3C)C(C)C)c1` (stereo unspecified), for which the inhibition is 38% (active). In the case of `CC(C)c1ccc(NC(=S)NC2CC3C=CC2C3)cc1` (stereo unspecified) it was -1.5%; in that of `O=C(CCCn1c(SCC(=O)c2ccc(F)cc2)nc2ccccc2c1=O)NCc1ccco1`, 37.8% (active); in that of `O=C(Nc1cccc(Br)c1)c1ccc2snnc2c1`, -4.42%. Under `Cc1ccc(C(=O)NNC(=O)c2cccs2)cc1` stands -0.94%. `CN(C)c1ccc(N/C=C/C(=O)C(F)(F)F)cc1`: the inhibition was 173% (active). In the case of `COc1cccc(CNn2cn[nH]c2=S)c1OCc1ccccc1` it was 7.14%; in that of `Cn1c(=O)[nH]c(=O)c2c1[nH]c(=S)n2Cc1ccccc1`, 9.15%; in that of `CC(C)OC(=O)c1ccc(COc2ccc3ccc(=O)oc3c2)o1`, 0.87%. `O=C(COc1ccc([N+](=O)[O-])cc1)Nc1cccc(C(=O)Nc2ccccc2C(=O)O)c1`: the inhibition was 8.21%. Under `Cc1cc(C)cc(NC(=O)NCc2ccccn2)c1` stands -7.86%; under `Cc1cc2nc3n(c2cc1C)CC1CC(C(=O)NCCC(C)C)N(C)C31` (stereo unspecified), -5.15%.

Take `CCOc1ccc(C(=O)NC(=S)Nc2ccc(NC(=O)C(C)C)cc2)cc1[N+](=O)[O-]`: the inhibition is 43.3% (active). Consider `NC(=O)Cn1nc([N+](=O)[O-])nc1Oc1ccc(Br)cc1`, for which the inhibition is 4.94%. For `N#Cc1ccc(N2Cc3ccccc3/C2=N/C(=O)Nc2ccc(Cl)cc2)cc1`, the inhibition was 73.5% (active). `COc1ccc(C(=O)CSc2nnc(NC(=O)C3CC(=O)N(c4cccc(OC)c4)C3)s2)cc1` (stereo unspecified): the inhibition was 51.4% (active).

With `CCCCNC(=O)CSc1nc2ccc(NC(=O)CSc3nnc(N)s3)cc2s1`, the inhibition was 6.23%. Under `COc1ccc(C23NCCN2C(=O)c2ccccc23)cc1` (stereo unspecified) stands -4.33%. Under `O=C(CCS(=O)(=O)c1ccccc1)NC1CCCC1` stands -3.67%; under `COc1ccc(C(C(=O)NC2CCCC2)N(CCCO)C(=O)Cn2nnc(-c3ccc(C)o3)n2)cc1` (stereo unspecified), -26.3%. Under `COc1ccc([N+](=O)[O-])cc1NCC(=O)c1ccc(C)cc1` stands 5.63%; under `CCOc1ccc(NC(=O)c2ccc(NC(=O)COC(=O)c3ccc(NC(=O)CC#N)cc3)cc2)cc1`, 31.4% (active).

As to `O=C(OCC1OC(Oc2ccc(O)cc2)C(O)C(O)C1O)c1ccccc1` (stereo unspecified), the inhibition is -9.05%.

For `Nc1nc(SCC(=O)Nc2ccc(Cl)cc2C(F)(F)F)n[nH]1`, the inhibition was -6.65%. In the case of `CC(=O)c1cc(-c2ccccc2)[nH]c1N1CCCC1` it was -8.66%. Under `CCOc1ccc(C(=O)NC(=S)Nc2ccc(N3CCOCC3)c(Cl)c2)cc1[N+](=O)[O-]` stands 7.49%; under `O=C(Nc1cccc(O)c1)c1ccc(C(=O)c2ccccc2)o1`, 10.1%; under `CCOc1cccc(SCc2noc(C(=O)NC(C)C)c2C(=O)O)c1`, 29.7% (active). As for `COc1ccc(C)cc1NC(=O)NCCCCc1ccccc1`, the inhibition was 2.71%. As for `O=C(C1CCC1)N1CCc2cc(S(=O)(=O)NCc3cccnc3)ccc21`, the inhibition is 8.39%. Under `Cc1cccc(N2Cc3ccccc3C2=NC(=O)c2ccc(Cl)nc2)c1` stands 17.6%; under `N=c1n(Cc2ccc(Cl)cc2)c2ccccc2n1CC(O)c1ccco1` (stereo unspecified), -2.62%; under `COc1ccc(-c2nn(-c3ccccc3)cc2/C=C2/SC(=S)N(CCCC(=O)O)C2=O)c(C)c1`, 5.71%.

Take `CC(=O)n1cc([C@@H]2C=C(C(=O)N3CCN(Cc4ccc5c(c4)OCO5)CC3)O[C@H](OCc3ccc(CO)cc3)C2)c2ccccc21`: the inhibition was -9.33%. In the case of `CC(=O)NC(CC(=O)Nc1nc(-c2ccccc2)c(C(C)=O)s1)c1ccccc1` (stereo unspecified) it was 6.2%; in that of `CSc1nnc(SCc2nc3sc(C(=O)O)c(C)c3c(=O)[nH]2)s1`, 4.86%; in that of `CC1=NCCN1S(=O)(=O)c1cccc([N+](=O)[O-])c1`, -6.19%.

For `Cc1ccc(NS(=O)(=O)c2ccc3c(c2)n(C)c(=O)c(=O)n3C)c(C)c1`, the inhibition was -9.29%. Under `Cc1ccc2nc(-c3ccc(NC(=O)CN(C)S(=O)(=O)c4ccccc4)cc3)sc2c1` stands 72.6% (active); under `CCCCNC(=O)CSc1nc2ccc(NC(=O)CSc3nnc(COc4ccccc4C)n3C)cc2s1`, -11.7%. In the case of `Cc1cc2oc(=O)cc(CN(C)Cc3ccc(OC(F)F)cc3)c2cc1Cl` it was 2.59%; in that of `CC(=O)N1CC(C)c2scc(C)[n+]2-c2ccccc21` (stereo unspecified), 0.91%. Under `CCOC(=O)C1=C(C)Nc2nc3ccccc3n2C1c1cccs1` (stereo unspecified) stands 3.55%; under `COCCNC(=O)c1onc(CSc2cccc(C)c2)c1C(=O)O`, -0.97%; under `CCc1nonc1NC(=O)c1oc2ccc(Cl)cc2c1C`, 7.96%. As to `Cc1nonc1NC(=O)c1oc2ccccc2c1C`, the inhibition is 1.17%. In the case of `COc1ccc(S(=O)(=O)NC(C)C(=O)N2CCCCCC2)cc1` (stereo unspecified) it was 2.58%; in that of `CCN(CC)c1ccc2oc(=O)c(C)nc2c1`, 110% (active); in that of `CCCS(=O)(=O)Nc1ccc(-c2cn3c(n2)SCC3)cc1`, -2.75%.

Turning to `COC(=O)CSc1nc(C)c2ccc(OC)cc2n1`, the inhibition is 78.5% (active). For `COc1ccc(NC(=O)C2C3CCC(O3)C2C(=O)O)cc1OC` (stereo unspecified), the inhibition is 5.36%. In the case of `COc1cccc(N(CC(=O)Nc2cccc(F)c2)S(C)(=O)=O)c1`, the inhibition is -2.72%. For `COC(=O)C1=CN(Cc2ccc(OC)cc2)C=C(C(=O)OC)C1c1ccc(O)c(OC)c1`, the inhibition was 28.7% (active).

Regarding `NC(=O)c1ccc(NC(=O)COC(=O)c2ccc([N+](=O)[O-])cc2)cc1`, the inhibition is 7.68%. Regarding `Cc1sc2c(c1C)c(=O)n(-c1ccccc1)c(=O)n2CC(=O)NCC1CCCO1` (stereo unspecified), the inhibition was 1.39%. Under `COc1ccc(CCn2c(NN=C3CCCC3)nc3c2c(=O)[nH]c(=O)n3C)cc1` stands 1.13%.

As to `C/C(=N\OCC(=O)O)c1ccc(Cl)cc1`, the inhibition is 8.77%. Consider `O=C(N/N=C/c1ccc(O)cc1)/C(=C/c1ccc([N+](=O)[O-])cc1)NC(=O)c1ccccc1`, for which the inhibition was 11.3%.

`Oc1cccc2ccc(/C=C/c3ccc(Br)s3)nc12`: the inhibition was 7.77%.

With `O=C(Nc1ccccc1F)c1ccc(Cn2cc(Br)cn2)cc1`, the inhibition was -6.22%. Turning to `COc1ccc2c(c1)C(C)=CC(C)(C)N2C(=O)CNCc1ccc2c(c1)OCO2`, the inhibition was 3.99%. As for `CCn1c(/C=C/Nc2ccccc2)[n+](CC)c2ccc(C(=O)OCC(F)(F)F)cc21`, the inhibition was -1.72%.

As for `CCC(=O)c1ccc(OC(=O)/C=C/c2cc(OC)c(OC)c(OC)c2)cc1`, the inhibition was 6.75%. In the case of `CCOc1ccc(C(=O)Nc2ccncc2)cc1` it was -2.27%.
